Test results taken from the supplement of paper PMC10849652.
About 8,800 targets were measured; listed, in parts, are those with a hit and a random draw of the rest. About 0.5% of all pairs of compound and target were hits.

Key:
Test in all cases: log2 fold change, soluble protein after heating vs DMSO (PISA); higher = thermal stabilisation; K562 lysate, 10 uM; active = over 0.2 and 3.5 SD of the protein, either way, in both replicates (recomputed)
[1] = compound: C1=CC=C(C=C1)[C@H](COC2=CC3=C(C=C2)NC(=O)N3)NC(=O)C4=CC=CN(C4=O)CC5=CC(=C(C=C5)F)F
Method in brief: (§1)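 Log-two fold change in thermal stability relative to solvent controls is reported from duplicates. For each sample, crude K562 extract from dounce-homogenised pellets in PBS pH 7.4 with 1 mM MgCl2, at 1 mg/mL protein, was treated with 10 μM compound for 30 min. Aliquots heated for 3 min across 48°C-58°C were pooled, brought to 0.5% NP-40 at 4°C and cleared at 21,000xg for 90 min. The supernatant was quantified by TMTpro 16plex LC-MS/MS with channel sums equalised.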

[2] = compound: CC1=C(SC2=C1C(=N[C@H](C3=NN=C(N32)C)CC(=O)N)C4=CC=C(C=C4)Cl)C
Method in brief: as §1

[3] = compound: CC1=C2C(=CC=C1)N=C(N(C2=O)C3=CC=CC=C3C)CN4C=NC5=C(N=CN=C54)N
Method in brief: as §1

[4] = compound: Cc1sc2c(c1C)C(c1ccc(Cl)cc1)=N[C@@H](CC(=O)OC(C)(C)C)c1nnc(C)n1-2
Method in brief: as §1

[5] = compound: c1ccc([C@@H]2C[C@H]2NC2CCNCC2)cc1
Method in brief: as §1

Measured: log2 fold change

ANXA13 isoform 2 (UniProt P27216)
Chain of UniProt P27216 (P27216 whole entry, looked up): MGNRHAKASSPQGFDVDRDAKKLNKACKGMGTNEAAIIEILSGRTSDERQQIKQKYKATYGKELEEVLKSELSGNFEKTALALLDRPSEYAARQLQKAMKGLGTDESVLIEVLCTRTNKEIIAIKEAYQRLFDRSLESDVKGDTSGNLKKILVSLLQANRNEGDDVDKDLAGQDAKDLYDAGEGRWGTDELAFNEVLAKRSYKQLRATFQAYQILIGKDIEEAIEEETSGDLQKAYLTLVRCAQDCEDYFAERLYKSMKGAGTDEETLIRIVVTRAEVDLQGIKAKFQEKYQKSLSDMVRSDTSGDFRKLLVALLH
inactive: [1] 0.058 | [2] -0.041 | [3] -0.048 | [4] 0.17 | [5] 0.011

ABHD17B (UniProt Q5VST6)
Chain of UniProt Q5VST6 (Q5VST6 whole entry, looked up): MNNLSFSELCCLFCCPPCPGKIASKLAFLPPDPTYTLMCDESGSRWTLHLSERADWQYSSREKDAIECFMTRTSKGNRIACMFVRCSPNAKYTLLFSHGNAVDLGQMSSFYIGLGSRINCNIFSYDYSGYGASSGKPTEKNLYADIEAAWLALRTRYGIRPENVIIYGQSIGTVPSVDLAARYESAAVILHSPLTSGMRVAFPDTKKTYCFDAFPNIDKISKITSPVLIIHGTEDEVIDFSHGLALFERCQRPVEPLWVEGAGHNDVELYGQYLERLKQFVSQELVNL
inactive: [1] 0.014 | [2] 0.044 | [3] -0.028 | [4] -0.044 | [5] -0.198

APEX1 (UniProt P27695)
Chain of UniProt P27695 (P27695 whole entry, looked up): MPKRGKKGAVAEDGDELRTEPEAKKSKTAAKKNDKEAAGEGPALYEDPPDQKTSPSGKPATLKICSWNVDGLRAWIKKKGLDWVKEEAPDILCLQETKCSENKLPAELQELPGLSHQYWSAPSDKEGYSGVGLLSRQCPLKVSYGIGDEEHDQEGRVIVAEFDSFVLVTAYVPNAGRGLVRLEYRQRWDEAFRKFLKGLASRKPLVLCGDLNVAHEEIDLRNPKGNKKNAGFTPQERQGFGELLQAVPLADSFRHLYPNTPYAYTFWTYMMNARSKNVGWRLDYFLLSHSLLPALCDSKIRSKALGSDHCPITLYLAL
inactive: [1] 0.055 | [2] 0.007 | [3] -0.007 | [4] 0.086 | [5] 0.131

AKR1C3 (UniProt P42330)
Chain of UniProt P42330 (P42330 whole entry, looked up): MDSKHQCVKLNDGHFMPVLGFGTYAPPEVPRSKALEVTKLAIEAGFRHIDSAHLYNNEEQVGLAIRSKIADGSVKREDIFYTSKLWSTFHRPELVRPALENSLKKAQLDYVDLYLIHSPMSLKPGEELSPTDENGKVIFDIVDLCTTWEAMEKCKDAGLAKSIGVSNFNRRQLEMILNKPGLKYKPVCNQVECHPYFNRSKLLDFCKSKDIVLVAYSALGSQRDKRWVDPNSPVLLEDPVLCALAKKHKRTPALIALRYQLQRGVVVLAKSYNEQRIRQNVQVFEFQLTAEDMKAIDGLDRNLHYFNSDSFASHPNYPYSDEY
inactive: [1] 0.031 | [2] 0.05 | [3] 0.022 | [4] -0.04 | [5] 0.031

AK2 (UniProt P54819)
inactive: [1] 0.046 | [2] -0.013 | [3] 0.01 | [4] 0.051 | [5] -0.015

ANKRD52 (UniProt Q8NB46)
Chain of UniProt Q8NB46 (Q8NB46 whole entry, looked up): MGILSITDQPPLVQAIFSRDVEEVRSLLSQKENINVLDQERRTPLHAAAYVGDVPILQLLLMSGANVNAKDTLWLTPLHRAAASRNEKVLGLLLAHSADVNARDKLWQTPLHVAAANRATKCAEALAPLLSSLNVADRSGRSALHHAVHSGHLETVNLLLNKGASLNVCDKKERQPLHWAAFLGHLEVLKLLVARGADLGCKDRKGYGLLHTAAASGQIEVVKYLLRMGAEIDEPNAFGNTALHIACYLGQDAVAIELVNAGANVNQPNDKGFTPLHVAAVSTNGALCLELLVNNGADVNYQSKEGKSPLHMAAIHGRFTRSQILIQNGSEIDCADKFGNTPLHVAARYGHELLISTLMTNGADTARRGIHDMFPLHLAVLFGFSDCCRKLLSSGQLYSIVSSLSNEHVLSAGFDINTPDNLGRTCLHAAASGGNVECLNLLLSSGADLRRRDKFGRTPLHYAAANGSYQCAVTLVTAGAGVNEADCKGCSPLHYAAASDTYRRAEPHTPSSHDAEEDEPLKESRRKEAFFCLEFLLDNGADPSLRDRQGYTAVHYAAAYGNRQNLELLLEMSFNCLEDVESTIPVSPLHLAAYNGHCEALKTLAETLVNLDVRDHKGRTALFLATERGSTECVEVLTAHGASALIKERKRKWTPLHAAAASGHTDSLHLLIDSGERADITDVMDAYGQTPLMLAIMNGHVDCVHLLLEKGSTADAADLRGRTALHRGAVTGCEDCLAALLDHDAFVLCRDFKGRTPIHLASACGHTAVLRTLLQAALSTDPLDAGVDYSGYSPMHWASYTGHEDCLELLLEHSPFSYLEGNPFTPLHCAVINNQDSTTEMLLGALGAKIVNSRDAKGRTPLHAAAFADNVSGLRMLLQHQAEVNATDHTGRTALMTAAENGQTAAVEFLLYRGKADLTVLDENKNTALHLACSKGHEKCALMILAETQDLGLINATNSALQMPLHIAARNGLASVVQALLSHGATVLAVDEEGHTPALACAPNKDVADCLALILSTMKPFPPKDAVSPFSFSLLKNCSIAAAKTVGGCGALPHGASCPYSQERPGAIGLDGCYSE
inactive: [1] -0.004 | [2] -0.036 | [3] 0.056 | [4] 0.055 | [5] 0.004

ANP32A (UniProt P39687)
Chain of UniProt P39687 (P39687 whole entry, looked up): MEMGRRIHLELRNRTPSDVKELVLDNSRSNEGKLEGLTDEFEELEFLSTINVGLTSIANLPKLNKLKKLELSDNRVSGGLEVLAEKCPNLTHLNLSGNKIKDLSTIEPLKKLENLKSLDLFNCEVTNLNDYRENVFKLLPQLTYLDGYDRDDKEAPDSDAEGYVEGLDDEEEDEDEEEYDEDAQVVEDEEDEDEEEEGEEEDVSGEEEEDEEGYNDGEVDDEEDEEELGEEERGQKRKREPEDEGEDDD
inactive: [1] 0.007 | [2] 0.02 | [3] 0 | [4] 0.07 | [5] -0.033

ALG8 (UniProt Q9BVK2)
Chain of UniProt Q9BVK2 (Q9BVK2 whole entry, looked up): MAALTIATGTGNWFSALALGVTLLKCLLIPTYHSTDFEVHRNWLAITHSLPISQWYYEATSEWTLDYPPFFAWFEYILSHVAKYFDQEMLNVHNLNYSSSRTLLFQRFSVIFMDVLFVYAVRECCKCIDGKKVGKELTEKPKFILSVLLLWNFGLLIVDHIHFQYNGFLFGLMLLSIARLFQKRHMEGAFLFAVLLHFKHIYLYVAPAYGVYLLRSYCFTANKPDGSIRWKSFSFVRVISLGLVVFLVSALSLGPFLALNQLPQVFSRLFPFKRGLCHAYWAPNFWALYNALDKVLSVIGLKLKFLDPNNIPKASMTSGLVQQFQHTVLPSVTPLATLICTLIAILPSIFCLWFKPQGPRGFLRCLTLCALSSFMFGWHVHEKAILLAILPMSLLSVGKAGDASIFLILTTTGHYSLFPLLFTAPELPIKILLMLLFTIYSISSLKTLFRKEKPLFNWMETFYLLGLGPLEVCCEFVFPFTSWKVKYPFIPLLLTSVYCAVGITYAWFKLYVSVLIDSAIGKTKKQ
inactive: [1] 0.034 | [2] 0.001 | [3] 0.059 | [4] -0.013 | [5] -0.008

ABHD17A isoform 2 (UniProt Q96GS6)
Chain of UniProt Q96GS6 (Q96GS6 whole entry, looked up): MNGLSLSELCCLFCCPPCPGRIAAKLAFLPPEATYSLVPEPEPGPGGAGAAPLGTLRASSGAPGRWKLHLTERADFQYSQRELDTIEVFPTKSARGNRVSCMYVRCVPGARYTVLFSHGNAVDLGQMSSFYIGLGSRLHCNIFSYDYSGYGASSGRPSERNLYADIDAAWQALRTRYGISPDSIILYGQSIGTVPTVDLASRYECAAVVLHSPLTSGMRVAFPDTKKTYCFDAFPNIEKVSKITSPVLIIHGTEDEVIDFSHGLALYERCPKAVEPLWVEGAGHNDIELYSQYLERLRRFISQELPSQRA
inactive: [1] -0.053 | [2] -0.02 | [3] 0.011 | [4] -0.025 | [5] -0.069
